In all, about 330,000 compounds went through this assay and about 4,900 (1.5%) were called active.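 The calls were made as follows: active = inhibition above the mean inhibition across the screen plus 3 SD (cut at about 25% in these data); inactive = the rest.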 The list comes from a sample in which actives are over-represented; it also holds similar structures and randomly drawn compounds.
Target: Platelet-activating factor acetylhydrolase (Homo sapiens) (UniProt Q13093)
Experiment: inhibition of plasma PAF acetylhydrolase – biochemical, fluorescence polarization, human, primary screen (AID 463082);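 also: inhibitors block binding of the rhodamine activity-based probe so polarization drops; 0% = enzyme with DMSO and 100% = wells lacking pPAFAH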
Settings: recombinant pPAFAH, FP-rhodamine probe fluorescence polarization; at 3.39 µM; stronger effect = higher value

Chain of Platelet-activating factor acetylhydrolase (Homo sapiens) (Q13093 whole entry, looked up): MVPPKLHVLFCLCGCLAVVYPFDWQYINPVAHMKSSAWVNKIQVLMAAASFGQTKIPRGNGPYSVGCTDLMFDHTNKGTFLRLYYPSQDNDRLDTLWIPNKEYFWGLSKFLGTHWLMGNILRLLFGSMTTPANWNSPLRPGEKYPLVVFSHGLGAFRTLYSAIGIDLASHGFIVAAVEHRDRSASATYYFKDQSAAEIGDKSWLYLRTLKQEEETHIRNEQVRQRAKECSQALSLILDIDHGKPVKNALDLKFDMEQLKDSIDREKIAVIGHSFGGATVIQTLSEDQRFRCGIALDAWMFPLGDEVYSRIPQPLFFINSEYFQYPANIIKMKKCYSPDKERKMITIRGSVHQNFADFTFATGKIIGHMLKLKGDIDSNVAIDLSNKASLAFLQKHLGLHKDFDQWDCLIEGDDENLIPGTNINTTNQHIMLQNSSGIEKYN

inhibition, active:
CCC(=C/c1sc2ccc3ccccc3c2[n+]1C)/C=C1\Sc2ccc3ccccc3c2N1C 32.4%
O=C(/C=C/c1cccs1)c1cc(Cl)ccc1OC(=O)N1CCOCC1 42.8%
COc1cccc2c(C)c(C(=O)O)[nH]c12 40%
NC(=O)c1sc2nc3c(c(-c4ccccc4)c2c1N)CCC3 25.1%
COc1ccc(NS(=O)(=O)c2ccc(O)c(C(=O)OCC(=O)NC3CCCCC3)c2)cc1 26.9%
CC(C)(C)NC(=O)NC(=O)COC(=O)CCC1CCCCC1 29.9%
CC(C)(C)C(=O)OCc1nc(-c2ccc(O)c(O)c2)cs1 27.5%
CSc1ccc(S(=O)(=O)Nc2cccc(F)c2)cc1 32.8%
O=C(COC(=O)c1ccc(Oc2ccccc2)cc1)Nc1nnc(-c2ccccc2)o1 25%
CCOC(=O)c1c(-c2ccccc2)oc2cc(Br)c(O)c(C=O)c12 30.1%
COc1ccc(C(CNC(=O)c2ccc(S(=O)(=O)Nc3ccccc3C)cc2)N2CCOCC2)cc1 (stereo not drawn) 33.2%
CN(C)S(=O)(=O)c1cccc(-c2nn(-c3ccccc3)cc2/C=C2\SC(=S)N(CC(=O)O)C2=O)c1 38.2%
NS(=O)(=O)c1cccc(NC(=O)CSc2nc3ccccc3n2-c2ccccc2)c1 33.2%
O=C(CNC(=O)C1COc2ccccc2O1)N/N=C/c1cc(Br)c(O)c(Br)c1 (stereo not drawn) 26.3%
CC1(OC(=O)C2CCCC2)C(=O)C=C2C=C(c3ccc(C#N)cc3)OC=C2C1=O (stereo not drawn) 52.5%
CCOc1ccc(NS(=O)(=O)c2ccc(C(=O)NCC(c3ccccc3OC)N3CCCC3)cc2)cc1 (stereo not drawn) 51.8%
CC(C)(C)OC(=O)NCCCC1=CC2=CC(=O)C(C)(OC(=O)c3ccco3)C(=O)C2=CO1 (stereo not drawn) 33.5%

inhibition, inactive:
O=C(COC(=O)c1ccccc1Br)Nc1nnc(-c2ccccc2)o1 4.87%
Cc1ccc(-c2nn(-c3ccccc3)cc2/C=C/C(=O)Nc2cccc(S(N)(=O)=O)c2)cc1 -54.5%
NS(=O)(=O)c1ccc(CNC(=O)c2cccc(Oc3ccccc3)c2)cc1 4.17%
CCN(CC(=O)Nc1ccc(OC)cc1)C(=O)c1ccc(=O)n(Cc2ccccc2)n1 -1.18%
O=C(CCCN1C(=O)/C(=C/c2ccccc2)SC1=S)Nc1ccc(O)cc1 3.48%
NC(=O)c1ccsc1NC(=O)c1ccco1 3.89%
CSc1ccc(C(=O)C2CCCN(C(=O)c3ccc(C)nc3)C2)cc1 (stereo not drawn) 5.05%
COc1ccc(N(CC(=O)Nc2cc(OC)cc(OC)c2)S(=O)(=O)c2c(C)n[nH]c2C)cc1 1.91%
O=C(Nc1cc(C(F)(F)F)ccc1Cl)c1cc2nc3c(c(C(F)(F)F)n2n1)CCCC3 8.15%
O=S(=O)(Oc1ccccc1C(=S)N1CCOCC1)c1ccc(Cl)cc1 4.58%
CCOC(=O)c1nc(Nc2ccc(C(=O)OC)cc2)c2ccccc2n1 -0.04%
Cc1cc(C)c2c(Cn3ccnc3)cc(=O)oc2c1 -1.95%
COC(=O)[C@@]12CCCN1[C@H](c1ccc(-c3ccc(F)cc3)c(OC)c1)[C@H]1C(=O)N(C)C(=O)[C@H]12 -3.21%
CCc1cccc(C)c1NC(=O)COC(=O)CNC(=O)c1cccs1 -1.56%
Cc1ccc(NC(=O)CN2CCCCC2)c2c1CC(C)(C)O2 1.85%
Cc1ccc(C(=O)OCC(=O)NC(=O)Cc2ccccc2)c(O)c1 5.13%
O=C(Nc1cccc(S(=O)(=O)NC2=NCCC2)c1)C1CCCCC1 3.38%
CCOC(=O)C1(Cc2ccc(Cl)cc2)CCN(C(=O)C2=NNC(=O)CC2)CC1 1.54%
COc1ccc(OCC(=O)NCCc2ccc(S(N)(=O)=O)cc2)cc1 -2.47%
CCC(=O)NC(=Nc1nc2ccccc2s1)NC(=O)CC 1.11%
Cc1ccc(NC(=O)c2csc3c2CCCC3)cc1 1.78%
CCC(C)NC(=O)CSC1=Nc2ccccc2C2=NC(CCC(=O)NCc3ccco3)C(=O)N12 (stereo not drawn) 2.48%
CCOc1ccc(S(=O)(=O)Nc2ccc(C(=O)NCCCN3CCCC3=O)cc2)cc1 -4.42%
CCN(CC)C(=O)[C@H]1CC(CC(=O)NCc2ccco2)C(=O)N2CCc3c([nH]c4ccccc34)[C@]12C (stereo partly drawn) -0.35%
CCCn1nc(C(=O)OCc2nc(N)nc(Nc3ccccc3C)n2)c2ccccc2c1=O -2.36%
COc1ccccc1NC(=O)CCSc1nnc(-c2ccc(O)cc2)o1 -1.64%
COc1ccc(-n2cc(-c3ccccc3)c3c(=S)nc[nH]c32)cc1 16.5%
CC(C)N(C(=O)[C@H]1C[C@H](CC(=O)NC(C)(C)C)C(=O)N2CCc3c([nH]c4ccc(Cl)cc34)[C@]12C)C(C)C 3.29%
COCCn1c(SC(C)C(=O)NC2CC2)nnc1-c1cccc(C)c1 (stereo not drawn) -1.49%
Nc1scc(-c2ccncc2)c1Cl 5.7%
COc1ccc(CN2C3CCCC2CC(NC(=O)c2cccc(F)c2)C3)cc1 (stereo not drawn) 0.56%
Cc1cccc(C)c1NC(=O)CNC(=O)C1CCCC1 -3.74%
C=C(C)COc1ccc(-c2n[nH]c(C)c2-c2ccccc2)c(O)c1 13.4%
Cc1cc(C)c(C2C3=C(Nc4c2c(C)nn4-c2ccccn2)c2ccccc2C3=O)c(C)c1 (stereo not drawn) -8.35%
COc1ccc(NC(C)=O)cc1NC(=O)CN1CCN(C2c3ccccc3-c3ccccc32)CC1 7.04%
C=CCC[C@H](Cc1ccc(F)cc1)C(=O)OC[C@@H](NC(=O)[C@@H](CC=C)CC(=O)N[C@H](CO)Cc1ccccc1)C(C)(C)C 4.14%
Cc1ccsc1/C=N/Nc1ccc(Cl)nn1 8.65%
CN(CC(=O)NCC(c1ccccc1)N1CCCC1)S(=O)(=O)c1ccc(Cl)cc1 (stereo not drawn) -2.68%
O=C(OCCO)c1cc(Cl)c(C(=O)OCCO)cc1Cl 1.07%
Cc1cc(/C=C2\SC(=Nc3ccc(N4CCOCC4)cc3)N(C)C2=O)c(C)n1-c1cccnc1 2.99%
COc1ccccc1C(=O)Nc1ccc(Nc2ccccc2)cc1 2.35%
O=C(N/N=C/c1cccnc1)c1ccc(NC(=O)c2ccc(F)cc2)cc1 -2.91%
Cc1ccc(N=Cc2c(O)cc(C)oc2=O)c(C)c1 -5.2%
Cc1ccc(C(=O)N/C(=C/c2cccs2)C(=O)NCC2CCCO2)cc1 (stereo not drawn) -4.31%
Cn1nc(C(C)(C)C)c([N+](=O)[O-])c1C(N)=O -0.25%
Cc1ccc(S(=O)Cc2ccc(C(=O)N3CCN(C4CCCCC4)CC3)o2)cc1 (stereo not drawn) 4.39%
COc1ccc(C(=O)/C=C/c2cccnc2)c(OC)c1 -1.82%
CCOC(=O)C1CCN(Cc2coc3ccc(Cl)cc3c2=O)CC1 -3.13%
CCOC(=O)c1ccc2c(c1)nc(SCC(=O)NC(C)C)n2CC 3.79%
Cc1cc(C)c2nc(SCC(=O)N(C)C3CCS(=O)(=O)C3)cc(C)c2c1 (stereo not drawn) 4.97%
CCOc1cccc2c1OC1(CCCCC1)N1N=C(c3cccnc3)CC21 (stereo not drawn) 8.14%
CC(C)Oc1ccccc1C(=O)NC(CO)C(=O)O (stereo not drawn) 2.51%
CC1c2nc3ccccc3n2C(CC(=O)NCCCN2CCOCC2)C(=O)N1Cc1ccccc1 (stereo not drawn) 3.44%
COc1ccc(-c2csc3ncnc(N4CCN(S(=O)(=O)c5cccc(F)c5)CC4)c23)cc1 3.15%
O=C(Nc1nnc(CCOCCOCCc2nnc(NC(=O)c3ccco3)s2)s1)c1ccco1 8.62%
Cc1ccsc1C(=O)OCC(=O)NCCc1ccccc1 2.4%
COCCN1C=C2C(=O)C(C)(OC(=O)C3CCCC3)C(=O)C=C2C=C1c1ccsc1 (stereo not drawn) 5.4%
COc1ccc(OC)c(-n2c(-c3ccn[nH]3)n[nH]c2=S)c1 -4.65%
O=C(NCCN1CCOCC1)c1cccc(S(=O)(=O)Nc2ccc(F)cc2)c1 22.9%
O=c1c2c(-c3ccccc3)ccnc2[nH]n1-c1ccccc1 16.9%
CNC(=S)N/N=C/c1cn(Cc2ccc(C)cc2)c2ccccc12 18.1%
O=C(Nc1ccc2c(c1)OCO2)C1CC(c2c(F)cccc2Cl)=NO1 (stereo not drawn) 1.16%
CCC1(CC)C(=O)C2=C3C1[C@H](C(=O)OC)C=C(C(=O)OC)C[C@H]3[C@H]1C(=O)N(Cc3ccccc3)C(=O)[C@H]1[C@H]2C (stereo partly drawn) 9.48%
Oc1ccc2ccccc2c1N=Nc1nccs1 17.6%
Cc1cccc(NC(=S)NCCc2ccc(F)cc2)c1C 3.05%
COC(=O)c1ccc(C(NC(=O)OCc2ccccc2)/C(F)=C/[C@@H](C)C(=O)O)cc1 (stereo partly drawn) 6.41%
Cc1ccc(CSc2nsc(C)c2C#N)cc1 8.61%
CC/C(=N\NC(=O)c1ccccc1Cl)c1ccc(Br)s1 2.32%
CCn1c(N)c(Br)c(=O)[nH]c1=O 0.06%
CCN1C(=O)[C@@H]2[C@@H](c3ccc(-c4ccc(OC)cc4)c(OC)c3)N3CCC[C@@]3(C(=O)OC)[C@@H]2C1=O 2.25%
CCC(C(=O)OCC(=O)Nc1ccc(C(=O)Nc2ccc(OC)cc2)cc1)c1ccccc1 (stereo not drawn) 2.28%
